PubChem BioAssay (Tox21)
Inconclusive results are not listed. Calls of active or inactive are those of the source. Unless noted, calls follow the shape of the full dose curve.

Experiments:
[1] = Nuclear factor erythroid 2-related factor 2/antioxidant responsive element (Nrf2/ARE) small molecule agonists: qHTS cell viability counter screen in human keratinocytes (AID 1919968; active = well fitted cell-killing curve with a large enough effect in the repeat runs; also: nearly all actives have a fitted effect of over 55% in size)
Procedure, shortened: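 Fluorescence read-out from CellTiter-Fluor after 1 h at 37 C. Wells held HaCaT-derived ARE-luciferase reporter cells (1,500/well) treated 23 h with DMSO-dissolved compounds. Run in the same wells as the luciferase agonist read.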

[2] = Nuclear factor erythroid 2-related factor 2/antioxidant responsive element (Nrf2/ARE) small molecule agonists: luciferase reporter gene qHTS assay in human keratinocytes (AID 1919969); also: nearly all actives have a fitted effect of over 35% in size; also: potency is read from the fitted curve at half-maximal effect
[3] = target: Gonadotropin-releasing hormone receptor (Homo sapiens) (UniProt P30968); assay: Human gonadotropin-releasing hormone receptor (GnRHR) small molecule agonists, calcium flux assay in GnRHR-HEK293 cells (AID 1920063); also: nearly all actives have a fitted effect of over 35% in size
Procedure, shortened: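 Calcium-dye fluorescence, Ex/Em=480/540, recorded every 1 sec over 3 min after compound addition to GnRHR-HEK293 cells. Cells had been seeded 18 hours earlier and dye-loaded for 1 hour at 37 C. Fifteen concentrations, triplicates.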

[4] = G protein-coupled receptor (GPCR) small molecule agonists, calcium flux assay: HEK293 wild type cell line counter screen (AID 1920065)
Procedure, shortened: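 Agonist mode; 18 h seeding at 37 C, 1 h dye load at 37 C; compounds pinned from DMSO, ATP as positive control; kinetic fluorescence 480/540 nm, 3 min, 1 s reads; 15 concentrations, triplicate.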

[5] = p53 small molecule agonists, cell-based qHTS assay with human liver microsomes (AID 1963577)
Procedure, shortened: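 Cells carrying a p53-responsive bla reporter were rested 5 h (37 C, 5% CO2) before compound transfer. Human liver microsomes plus NADPH, 0.5 mg/mL final apiece, supplied metabolism during the 16 h 37 C exposure.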

[6] = p53 small molecule agonists, cell-based qHTS assay with rat liver microsomes (AID 1963578)
Procedure, shortened: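 Fluorescence from a beta-lactamase reporter under a p53 response element was measured after cells had been incubated 16 h at 37 C with test compound and rat liver microsomes plus NADPH (0.5 mg/mL final each).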

[7] = p53 small molecule agonists, cell-based qHTS assay with human liver microsomes: qHTS cell viability counter screen (AID 1963579); also: nearly all actives have a fitted effect of over 45% in size
Procedure, shortened: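 Seed p53RE-bla cells at 4,000 per well; incubate 5 h at 37 C; add compound, human liver microsomes and NADPH; incubate 16 h at 37 C; add CellTiter-Glo; after 30 min at room temperature, read luminescence.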

[8] = p53 small molecule agonists, cell-based qHTS assay with rat liver microsomes: qHTS cell viability counter screen (AID 1963580); also: nearly all actives have a fitted effect of over 45% in size
Procedure, shortened: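 Rat liver microsome (0.5 mg/mL final) and NADPH (0.5 mg/mL final) co-incubation with compounds for 16 h at 37 C on HCT-116 p53RE-bla cells; cytotoxicity taken from intracellular ATP luminescence.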

[9] = p53 small molecule agonists, cell-based qHTS assay: qHTS cell viability counter screen (AID 1963581); also: nearly all actives have a fitted effect of over 45% in size
Procedure, shortened: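 Cytotoxicity read-out: ATP-based luminescence (CellTiter-Glo, 30 min RT) measured in the same wells as the p53 reporter assay, HCT-116 p53RE-bla cells, 16 h compound exposure at 37 C.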

[10] = p53 small molecule agonists, cell-based qHTS assay (AID 1963582; active = well fitted activation curve with a large enough effect in the signal ratio in the repeat runs, not every such curve was filed as active; the % refers to the signal ratio)
Procedure, shortened: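 Fluorescence intensity read-out of a beta-lactamase reporter under a p53 response element. Cells were exposed to DMSO-dissolved compounds for 16 h at 37 C, then developed with FRET substrate for 2 h at RT.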

[11] = target: 5-hydroxytryptamine receptor 2A (Homo sapiens) (UniProt P28223); assay: 5-hydroxytryptamine receptor 2A (HTR2A) small molecule antagonists, cell-based qHTS assay (AID 1963586); also: nearly all actives have a fitted effect of over 45% in size; also: potency is read from the fitted curve at half-maximal effect
Procedure, shortened: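 CHO cells stably expressing human HTR2A were plated for 18 h at 37 C, then loaded with calcium dye for 1 h. Compounds were preincubated 5 min at room temperature before DOI (4 nM solution) was added. Kinetic fluorescence was read for 3 min.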

[12] = target: 5-hydroxytryptamine receptor 2A (Homo sapiens) (UniProt P28223); assay: 5-hydroxytryptamine receptor 2A (HTR2A) small molecule agonists, cell-based qHTS assay (AID 1963587); also: nearly all actives have a fitted effect of over 30% in size; also: potency is read from the fitted curve at half-maximal effect
Procedure, shortened: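 Kinetic calcium-flux fluorescence (2 min, 1 sec intervals) after compound addition in agonist mode. HTR2A-CHO cells were cultured 18 h, then dye-loaded 1 h at 37 C.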

[13] = target: Muscarinic acetylcholine receptor M1 (Homo sapiens) (UniProt P11229); assay: Cholinergic receptor muscarinic 1 (CHRM1) small molecule antagonists, cell-based qHTS assay (AID 1963588); also: nearly all actives have a fitted effect of over 40% in size
Procedure, shortened: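 Compounds were tested at 15 concentrations in three independent runs. Dye-loaded CHRM1-CHO cells were exposed 5 min at room temperature before stimulation by acetylcholine added at 50nM. Intracellular calcium was read kinetically on FDSS for 3 min.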

[14] = target: Muscarinic acetylcholine receptor M1 (Homo sapiens) (UniProt P11229); assay: Cholinergic receptor muscarinic 1 (CHRM1) small molecule agonists, cell-based qHTS assay (AID 1963589); also: nearly all actives have a fitted effect of over 35% in size
Procedure, shortened: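 Calcium flux read-out: kinetic fluorescence at 1 sec intervals after pin-tool compound addition to dye-loaded CHRM1-CHO cells (human M1). Agonist mode; 15 concentrations tested in triplicate independent runs.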

[15] = cAMP Responsive Elements (CRE) small molecule agonists, cell-based qHTS assay (AID 1963590)
Procedure, shortened: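 Beta-lactamase reporter readout: LiveBLAzer B/G FRET substrate, 2 h at room temperature, added after 3 h compound treatment of CRE-bla HEK 293T cells at 37 C/5% CO2.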

[16] = cAMP Responsive Elements (CRE) small molecule antagonists, cell-based qHTS assay (AID 1963591; active = well fitted inhibition curve with a large enough effect in the signal ratio in the repeat runs, not every such curve was filed as active; the % refers to the signal ratio)
Procedure, shortened: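 HEK293T CRE-bla; 18 h preincubation; compound pin-transfer; NKH477 0.25 uM final, 3 h, 37 C; LiveBLAzer FRET substrate 2 h RT.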

[17] = target: Beta-2 adrenergic receptor (Homo sapiens) (UniProt P07550); assay: Adrenergic beta2 receptor (ADRB2) small molecule antagonists, cell-based qHTS assay (AID 1963592); also: series mostly up to about 92 µM; nearly all actives have a fitted effect of over 50% in size
Procedure, shortened: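 Assay format: CHO-ADRB2 cells, 18-20hr seeding at 37C/5% CO2, then compound plus 1nM isoproterenol agonist mix for 0.5hr RT. Homogeneous time-resolved fluorescence cAMP detection after 1hr, expressed as 665/615 nm ratio.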

[18] = target: Beta-2 adrenergic receptor (Homo sapiens) (UniProt P07550); assay: Adrenergic beta2 receptor (ADRB2) small molecule agonists, cell-based qHTS assay (AID 1963593);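 also: CHO cells stably overexpressing human ADRB2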
Procedure, shortened: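 CHO cells stably over-expressing ADRB2 were plated overnight at 37C, then dosed with compounds plus a stimulation mix containing 100uM IBMX and 25uM Ro-20-1724 for 0.5hr at room temperature. cAMP was measured by HTRF competition, 1hr.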

[19] = target: D(2) dopamine receptor (Homo sapiens) (UniProt P14416); assay: Dopamine D2 receptor (DRD2) small molecule agonists, cell-based qHTS assay (AID 1963594); also: nearly all actives have a fitted effect of over 35% in size
Procedure, shortened: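 cAMP accumulation in DRD2-HEK293 cells measured by HTRF after 1 h detection; compounds added 10 min before NKH477 (200nM […]) forskolin-analogue stimulation, 30 min at room temperature, with Ro20-1724 present at 0.1 mM final.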

[20] = target: D(2) dopamine receptor (Homo sapiens) (UniProt P14416); assay: Dopamine D2 receptor (DRD2) small molecule antagonists, cell-based qHTS assay (AID 1963595; active = well fitted inhibition curve with a large enough effect in the signal ratio in the repeat runs, with a control signal flat; the % refers to the signal ratio)
Procedure, shortened: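 Human DRD2 antagonist qHTS measuring cAMP by HTRF. The cells are exposed to compound for 10 min, then to NKH477 (200 nM) and quinpirole (12 nM) for 30 min at RT, with Ro20-1724 (0.1 mM) present throughout.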

Measured: Potency

Chain of Beta-2 adrenergic receptor (Homo sapiens) (P07550 whole entry, looked up): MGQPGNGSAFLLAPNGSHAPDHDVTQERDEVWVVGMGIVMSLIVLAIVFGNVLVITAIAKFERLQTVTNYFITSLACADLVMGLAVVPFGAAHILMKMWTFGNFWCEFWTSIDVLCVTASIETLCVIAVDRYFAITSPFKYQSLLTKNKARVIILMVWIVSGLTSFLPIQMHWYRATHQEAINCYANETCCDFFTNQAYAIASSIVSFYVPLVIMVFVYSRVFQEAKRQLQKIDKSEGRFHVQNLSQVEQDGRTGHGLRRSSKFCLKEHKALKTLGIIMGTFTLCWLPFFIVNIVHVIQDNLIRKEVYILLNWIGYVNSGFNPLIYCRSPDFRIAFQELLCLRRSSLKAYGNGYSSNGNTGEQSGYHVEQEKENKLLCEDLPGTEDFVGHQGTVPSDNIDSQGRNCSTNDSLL
Chain of D(2) dopamine receptor (Homo sapiens) (P14416 whole entry, looked up): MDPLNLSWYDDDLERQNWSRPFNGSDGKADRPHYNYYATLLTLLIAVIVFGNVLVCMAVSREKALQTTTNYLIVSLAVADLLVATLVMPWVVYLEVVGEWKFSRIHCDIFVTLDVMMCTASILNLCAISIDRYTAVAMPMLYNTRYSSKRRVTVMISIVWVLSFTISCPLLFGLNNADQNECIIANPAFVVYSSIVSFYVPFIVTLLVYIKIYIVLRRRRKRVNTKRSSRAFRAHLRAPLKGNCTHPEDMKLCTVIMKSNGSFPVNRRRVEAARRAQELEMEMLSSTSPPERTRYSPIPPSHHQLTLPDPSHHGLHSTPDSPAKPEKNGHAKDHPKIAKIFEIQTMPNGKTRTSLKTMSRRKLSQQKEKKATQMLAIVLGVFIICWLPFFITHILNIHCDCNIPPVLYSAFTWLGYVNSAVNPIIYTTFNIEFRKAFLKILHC
Chain of 5-hydroxytryptamine receptor 2A (Homo sapiens) (P28223 whole entry, looked up): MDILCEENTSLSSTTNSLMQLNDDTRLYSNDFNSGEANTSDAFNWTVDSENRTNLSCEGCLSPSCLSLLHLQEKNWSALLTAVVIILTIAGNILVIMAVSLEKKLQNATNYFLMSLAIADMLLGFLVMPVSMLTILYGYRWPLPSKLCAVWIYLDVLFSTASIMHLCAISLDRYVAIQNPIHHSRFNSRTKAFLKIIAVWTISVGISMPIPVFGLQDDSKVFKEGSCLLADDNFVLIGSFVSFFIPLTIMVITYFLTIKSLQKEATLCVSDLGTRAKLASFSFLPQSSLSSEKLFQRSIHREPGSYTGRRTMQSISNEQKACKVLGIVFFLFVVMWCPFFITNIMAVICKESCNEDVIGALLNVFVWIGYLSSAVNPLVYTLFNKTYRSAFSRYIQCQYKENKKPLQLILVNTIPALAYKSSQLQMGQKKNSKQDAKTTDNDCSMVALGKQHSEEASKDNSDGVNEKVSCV
Chain of Muscarinic acetylcholine receptor M1 (Homo sapiens) (P11229 whole entry, looked up): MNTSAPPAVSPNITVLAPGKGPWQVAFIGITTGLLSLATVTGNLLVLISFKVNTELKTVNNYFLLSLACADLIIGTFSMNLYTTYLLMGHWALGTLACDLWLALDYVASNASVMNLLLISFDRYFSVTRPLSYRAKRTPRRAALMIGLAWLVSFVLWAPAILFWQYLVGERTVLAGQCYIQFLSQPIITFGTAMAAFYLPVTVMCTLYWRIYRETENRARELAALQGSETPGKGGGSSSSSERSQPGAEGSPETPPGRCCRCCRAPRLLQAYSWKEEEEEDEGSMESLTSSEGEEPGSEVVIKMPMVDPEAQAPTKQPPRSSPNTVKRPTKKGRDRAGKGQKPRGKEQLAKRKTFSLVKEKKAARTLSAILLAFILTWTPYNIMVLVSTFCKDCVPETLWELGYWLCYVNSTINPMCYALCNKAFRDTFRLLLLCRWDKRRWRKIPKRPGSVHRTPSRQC
Chain of Gonadotropin-releasing hormone receptor (Homo sapiens) (P30968 whole entry, looked up): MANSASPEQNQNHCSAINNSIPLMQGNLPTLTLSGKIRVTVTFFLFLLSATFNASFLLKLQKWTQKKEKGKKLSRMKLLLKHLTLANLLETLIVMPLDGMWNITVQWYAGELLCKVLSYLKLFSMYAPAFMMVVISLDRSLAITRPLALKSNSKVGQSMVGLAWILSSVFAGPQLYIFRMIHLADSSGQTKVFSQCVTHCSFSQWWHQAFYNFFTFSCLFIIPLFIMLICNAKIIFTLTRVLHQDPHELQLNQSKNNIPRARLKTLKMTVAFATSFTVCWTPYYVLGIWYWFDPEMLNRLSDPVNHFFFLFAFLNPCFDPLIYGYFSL

C=C(C)[C@@H]1CCC2=CC(=O)C[C@@H](C)[C@]2(C)C1
inactive: [1] | [2] | [3] | [4] | [5] | [6] | [7] | [8] | [9] | [10] | [11] | [12] | [13] | [14] | [15] | [16] | [17] | [18] | [19]

CN=C(NC#N)NCCSCc1nc[nH]c1C
inactive: [1] | [2] | [3] | [7] | [8] | [15] | [16] | [17] | [18] | [19] | [20]

CC1CCCC(=O)C1=O (stereo not drawn)
inactive: [1] | [2] | [3] | [5] | [6] | [7] | [9] | [11] | [12] | [15] | [16] | [17] | [18] | [19] | [20]

O=C1C(O)=C(O)C(=O)C(O)=C1O
inactive: [1] | [2] | [3] | [4] | [5] | [6] | [7] | [8] | [9] | [10] | [11] | [13] | [14] | [15] | [16] | [17] | [18] | [19] | [20]
active: [12] 0.0477 µM

N=C(N=C(N)N)N1CCOCC1
inactive: [1] | [2] | [3] | [4] | [5] | [6] | [7] | [8] | [9] | [10] | [11] | [12] | [13] | [14] | [15] | [16] | [17] | [18] | [19]

C=C(C)C(=O)OCCOP(=O)(O)O
inactive: [1] | [2] | [3] | [6] | [7] | [8] | [9] | [10] | [12] | [13] | [14] | [15] | [17] | [18] | [19] | [20]

OCCN1CCN(CCCN2c3ccccc3C=Cc3ccccc32)CC1
active: [11] 16.3 µM
inactive: [1] | [2] | [3] | [4] | [5] | [6] | [7] | [8] | [9] | [10] | [12] | [13] | [14] | [15] | [16] | [17] | [18]

COc1cc(C(=O)N2CCCCCCC2)cc(OC)c1OC
inactive: [1] | [2] | [3] | [5] | [7] | [8] | [9] | [10] | [11] | [12] | [13] | [14] | [15] | [16] | [17] | [18] | [19] | [20]

CC(C)[C@H]1CC[C@@H](C)CC1=O
inactive: [1] | [2] | [3] | [6] | [7] | [8] | [9] | [11] | [12] | [13] | [14] | [15] | [16] | [17] | [18] | [19] | [20]

CN(C1CCCCC1)S(=O)(=O)c1ccccc1N
active: [11] 37.5 µM
inactive: [1] | [2] | [3] | [4] | [5] | [6] | [7] | [8] | [9] | [10] | [12] | [13] | [14] | [16] | [17] | [18] | [19] | [20]

CC(C)(C)c1ccc(S)cc1
inactive: [1] | [3] | [4] | [5] | [6] | [7] | [8] | [9] | [10] | [11] | [12] | [13] | [15] | [16] | [17] | [19] | [20]
active: [2] 48.6 µM

O=C(O)c1cc(C(=O)O)cc([N+](=O)[O-])c1
inactive: [1] | [2] | [3] | [4] | [5] | [6] | [7] | [8] | [9] | [10] | [11] | [12] | [14] | [15] | [17] | [18] | [19] | [20]

Cc1ccc2c(c1)OCC(=O)CO2
inactive: [1] | [2] | [3] | [4] | [5] | [6] | [7] | [8] | [9] | [10] | [11] | [12] | [13] | [14] | [15] | [16] | [17] | [19] | [20]

CSc1nnc(C(C)(C)C)c(=O)[nH]1
inactive: [1] | [2] | [3] | [4] | [5] | [6] | [7] | [8] | [9] | [10] | [11] | [12] | [13] | [15] | [16] | [17] | [19] | [20]

O=C(O)c1cc(N=Nc2ccc(S(=O)(=O)Nc3ccccn3)cc2)ccc1O
inactive: [1] | [2] | [3] | [4] | [5] | [6] | [7] | [8] | [9] | [10] | [15] | [16] | [17] | [18] | [19]

Cc1cc(O)cc2c1O[C@](C)(CCC[C@H](C)CCC[C@H](C)CCCC(C)C)CC2
inactive: [1] | [2] | [3] | [4] | [5] | [6] | [7] | [8] | [9] | [10] | [11] | [12] | [13] | [14] | [15] | [16] | [17] | [19]
